The values that follow come from PubChem BioAssay AID652096 (National Center for Advancing Translational Sciences (NCATS), 2013).

Activity calls are given as the source filed them.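 Rule for the calls: active = fold change of 2 or more in glucocerebrosidase protein level on Western blot; inactive = the rest.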

Sequence of Lysosomal acid glucosylceramidase (Homo sapiens) (P04062 40-536 N409S): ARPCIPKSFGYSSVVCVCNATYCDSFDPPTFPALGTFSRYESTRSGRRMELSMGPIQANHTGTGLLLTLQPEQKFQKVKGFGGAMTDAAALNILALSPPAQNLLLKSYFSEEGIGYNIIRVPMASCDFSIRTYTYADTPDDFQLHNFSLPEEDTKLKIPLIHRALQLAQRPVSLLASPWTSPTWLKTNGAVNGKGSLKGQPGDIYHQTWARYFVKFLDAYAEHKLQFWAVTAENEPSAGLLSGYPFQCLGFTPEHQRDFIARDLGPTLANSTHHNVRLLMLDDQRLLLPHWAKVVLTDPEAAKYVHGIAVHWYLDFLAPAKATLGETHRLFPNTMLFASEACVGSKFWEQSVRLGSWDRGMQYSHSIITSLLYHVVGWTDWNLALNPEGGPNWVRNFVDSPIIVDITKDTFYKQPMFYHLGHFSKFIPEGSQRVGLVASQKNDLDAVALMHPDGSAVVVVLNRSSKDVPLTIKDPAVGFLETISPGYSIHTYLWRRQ

The target of the experiment is Lysosomal acid glucosylceramidase (Homo sapiens) (UniProt P04062). The experiment is described as follows: Extended Characterization of Activators of N370S glucocerebrosidase as a Potential Chaperone Treatment of Gaucher Disease: Western Blot. To be noted: Patient cells, GCase protein level, stronger effect = higher value. The source says:
Glucocerebrosidase (GCase) catalyzes the hydrolysis of beta-glucocerebroside to glucose and ceramide in lysosomes. Mutations in the glucocerebrosidase gene result in Gaucher disease, an autosomal recessive lysosomal storage disorder. Many of the mutations encountered in patients with Gaucher disease are missense alterations that may cause misfolding, decreased stability and/or mistrafficking of this lysosomal protein. […] These inhibitors include iminosugar analogs and other inhibitors that were discovered as part of previous work. However, the enhancement of enzyme activity by the chaperone action of an enzyme inhibitor must be balanced against the direct inhibition of the enzyme. […] In this extended characterization of our probe, we have further characterized the activity of our probe in relevant models. In this Western Blot assay, we examined the effects of compounds to increase GCase activity. NIH Chemical Genomics Center [NCGC] NIH Molecular Libraries Probe Production Centers Network [MLPCN] MLPCN Grant: MH086442 Assay Submitter (PI): Ellen Sidransky, NHGRI
The cells were plated and exposed to the compounds. Cells were harvested and the cell extracts were subjected to SDS-PAGE and Western blotting procedures to evaluate the extent of upregulation of GCase activity.
(In general: A western blot detects proteins with antibodies after separation by electrophoresis.)
In the case of `C#Cc1ccc(NC(=O)c2cnn3c(C)cc(C)nc23)cc1`, the fold change was 2 (active).
